In ChEMBL document CHEMBL1157539, “Thousands of chemical starting points for antimalarial lead identification” (Nature, 2010):

System: Plasmodium falciparum
Experiment: GSK_TCMDC: Inhibition of Plasmodium falciparum 3D7 in whole red blood cells, using parasite LDH activity as an index of growth. Test compounds present at 2uM
Type: functional

| Compound | Inhibition [%] |
| --- | --- |
| Cl.Oc1ccccc1Nc1nc(NCc2ccco2)c2ccccc2n1 | 99 |
| COc1cc(-c2cc3cc(Cl)c(Cl)cc3[nH]2)ccc1C(=O)NCCC1CCCN1C.O=C(O)C(F)(F)F (stereo not given) | 91 |
| COc1ccccc1C1CCN(C2CCC(NC(=O)c3cc4ccccc4[nH]3)CC2)CC1 (stereo not given) | 88 |
| CC(C)Cc1ccc(N2CCN(CCCCNC(=O)c3ccc(NC(=O)c4ccc(Cl)c(Cl)c4)cc3)CC2)cc1 | 94 |
| Oc1ccc(-c2ccccc2)cc1CN1CCCCCC1 | 95 |

System: Plasmodium falciparum
Experiment: GSK_TCMDC: Inhibition of Plasmodium falciparum Dd2 in whole red blood cells, using parasite LDH activity as an index of growth. Test compounds present at 2uM
Type: functional

| Compound | Inhibition [%] |
| --- | --- |
| Oc1ccc2[nH]cc(C3CCN(CCC(c4ccccc4)c4ccccc4)CC3)c2c1 | 42 |
| CN1CCN(CC2(Nc3nccc(NCCc4cn(C)c5ccccc45)n3)CCCCC2)CC1 | 41 |
| CCn1ccc2c(N3CCCS3(=O)=O)cc(C(=O)N[C@@H](Cc3ccccc3)[C@H](O)CNC3CCCCC3)cc21 | 98 |
| COc1ccc(N2CCc3c(-c4cccc5cnccc45)cc(C)nc32)c(C)c1 | 0 |
| CC(C)c1ccc(CN(C)CCCCNC(=O)c2ccc(NC(=O)c3ccc(Cl)cc3)cc2)cc1 | 0 |
| COc1cccc(Nc2nccc(NCC(O)c3cccc(C(F)(F)F)c3)n2)c1 (stereo not given) | 27 |
| COC(=O)c1ccc(C2OC3(C(=O)c4ccccc4C3=O)C(OC)=C2Cl)cc1C(C)=O (stereo not given) | 85 |
| CC(C)(C)c1ccc(NC(=O)c2cccc(CN3CCN(Cc4cccc(O)c4)CC3)c2)cc1.O=C(O)C(F)(F)F | 3 |
| CCN(CC)CCCSc1ccc(-c2ccc(SCCCN(CC)CC)cc2)cc1 | 30 |
| CCOC(=O)c1ccc(N(CCCN(CCCN(c2ccc(C(=O)OCC)cc2)S(=O)(=O)c2ccc(C)cc2)CCc2ccc(O)cc2)S(=O)(=O)c2ccc(C)cc2)cc1 | 74 |
| N#CCCN1CCN(Cc2cccc(-c3ccc(-c4nc5cc(C(F)(F)F)ccc5[nH]4)cc3)c2)CC1.O=C(O)C(F)(F)F | 63 |
| COc1ccc(Nc2ncc(OC)c(Nc3ccccc3C(N)=O)n2)cc1N1CCN(C)CC1.O=CO | 96 |
| Br.CCCN(CCCCCCN(CCC)CCc1ccc(O)c(O)c1)CCc1ccc(O)cc1 | 5 |
| Cc1cc2nc(N=C3NC4(c5ccccn5)NC(=Nc5nc6cc(C)c(C)cc6[nH]5)NC4(c4ccccn4)N3)[nH]c2cc1C.O=C(O)C(F)(F)F (stereo not given) | 62 |
| O=C(O)C(F)(F)F.O=S(=O)(/C=C/c1ccccc1)N(Cc1ccc(-c2ccc(CNCCOc3ccccc3)cc2)cc1)CC1CCCCN1 (stereo not given) | 95 |
| N#Cc1cccc(CN2CCCN(Cc3cccc(C(=O)Nc4ccc(Cl)cc4)c3)CC2)c1.O=C(O)C(F)(F)F | 9 |
| COc1ccc(CNC2CCN(c3ccc(NC(=O)c4cccc(Cl)c4)cc3)CC2)cc1OC | 13 |
| Cc1cc(OCCCNC(=N)c2ccc3ccccc3c2)c(C(C)C)cc1Cl.Cc1ccc(S(=O)(=O)O)cc1 | 10 |
| N#Cc1ccc(-c2ccc(C(=O)NC3CCN(CCN4CCC(c5cn(CCO)c6ccccc56)CC4)CC3)cc2)cc1 | 79 |
| Cc1ccc(CCNCC(O)c2cccc(C(F)(F)F)c2)cc1.Cl (stereo not given) | 83 |

| Compound | Inhibition [%] |
| --- | --- |
| COc1cc(NC(=O)C(c2ccc(Cl)cc2)C(C)C)cc(OC)c1 (stereo not given) | 98 |
| CCCCCCN1CCC(NCc2cccc3ccccc23)CC1.O=C(O)C(F)(F)F | 12 |
| N#Cc1ccc(CN2CCC(NC(=O)c3ccc(-c4nnc(-c5cccc6ccccc56)o4)cc3)CC2)cc1 | 14 |
| Cc1cccc(C(=O)Nc2ccnc(N(C)CCCN(C)Cc3cccc(O)c3)c2)c1.O=C(O)C(F)(F)F | 71 |
| FC(F)(F)c1ccc2[nH]c(-c3ccc(-c4cccc(CNCCc5cccnc5)c4)s3)nc2c1.O=C(O)C(F)(F)F | 98 |
| Cc1onc(-c2ccc(Cl)cc2)c1-c1ccnn1S(=O)(=O)c1ccc(Cl)cc1 | 99 |
| Cc1cc(NC(=O)Nc2ccc(I)c(OCCN(C)C)c2)ccc1Br.Cl | 42 |
| Cc1nc2cc(/C=C/C(=O)NC3CCC(CCN4CCc5ccc(C#N)cc5CC4)CC3)ccc2[nH]1.Cl (stereo not given) | 21 |
| CCN(CC)CCCN(CCCN(CC)CC)c1cc(C)nc(Nc2ccc3cc(Br)ccc3c2)n1.Cl | 73 |
| Clc1ccc(-c2ccc(CNCCCN3CCCC3)cc2)cc1 | 21 |
| Cc1ccc(-c2ccc3c(c2)C=C(C(=O)NC2CCN(CCNC(=O)c4cccs4)CC2)CCC3)cc1.O=C(O)C(F)(F)F | 30 |
| CCC(C)CN1C(=O)C(c2ccccc2)(c2ccccc2)N=C1N.O=CO (stereo not given) | 79 |
| CCOc1cc(Cl)c(C(C)NC(=O)c2cccc(OC)c2)cc1OCC (stereo not given) | 92 |
| CN1CCN(CCCN(Cc2csc(-c3ccc(CNCc4ccccc4)cc3)n2)S(=O)(=O)c2ccccc2)CC1.O=C(O)C(F)(F)F | 78 |
| COC(=O)c1cccc(CNCc2cccc(-c3ccc(-c4nc5cccc(C)c5[nH]4)s3)c2)c1.O=C(O)C(F)(F)F | 65 |
| Cl.Oc1ccccc1Nc1nc(NCc2ccco2)c2ccccc2n1 | 71 |
| COc1cc(-c2cc3cc(Cl)c(Cl)cc3[nH]2)ccc1C(=O)NCCC1CCCN1C.O=C(O)C(F)(F)F (stereo not given) | 41 |
| COc1ccccc1C1CCN(C2CCC(NC(=O)c3cc4ccccc4[nH]3)CC2)CC1 (stereo not given) | 7 |
| CC(C)Cc1ccc(N2CCN(CCCCNC(=O)c3ccc(NC(=O)c4ccc(Cl)c(Cl)c4)cc3)CC2)cc1 | 25 |
| Oc1ccc(-c2ccccc2)cc1CN1CCCCCC1 | 85 |
